By AC50 is commonly meant the concentration at which the activity in the assay is half-maximal.

Values joined by “and” are separate entries in the source; they are usually repeats but may differ in a detail not shown here. Identical values can stand only once. Records with an inconclusive call do not appear. A structure can be active in one record and inactive in another. Active and inactive are the calls of the source. The calls were made as follows: active = hit-call score of the fitted dose curve at least 0.9, where 1 is the maximum; inconclusive = response in the unintended direction; inactive = score below 0.9.

Assay [1] concerns the target chimpanzee Androgen Receptor (AR), AR (gene 747460) (UniProt O97775). The experiment in a line: NVS_NR_cAR: NovaScreen (NVS) Nuclear Receptor Binding Assay for chimpanzee Androgen Receptor (AR) (AID 2283346).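 Also: radioligand displacement from AR measured by scintillation counting in a cell-free assay; a loss of bound radioligand signal versus DMSO counts as binding.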 The gist of the method:
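Cell-free competition binding with insect-cell (Sf9/Sf21) extracted chimpanzee AR; scintillation signal from lysate at 72 h. Screened in duplicate at 25 uM, then concentration-response for actives; fitting relative to DMSO.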

In assay [2] the target is Estrogen receptor (Homo sapiens) (UniProt P03372). Nature of the assay: OT_ER_ERaERa_1440: Odyssey Thera (OT) 24-hour HEK293T Protein-Complementation Assay for Estrogen Receptor-alpha/-alpha Homodimer (AID 2283349).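 Also: hits raise fluorescence above DMSO for agonists and antagonists alike.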 The gist of the method: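 HEK293T, stable ERα LBD (aa 310-547) homodimer PCA; 24 h compound exposure; mean fluorescence intensity (nuclear for agonists, nuclear plus cytoplasmic for antagonists) vs vehicle; positive fitting direction, DMSO baseline.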
Estrogen receptor (Homo sapiens), sequence (P03372 whole entry, looked up, the tested form may be a part): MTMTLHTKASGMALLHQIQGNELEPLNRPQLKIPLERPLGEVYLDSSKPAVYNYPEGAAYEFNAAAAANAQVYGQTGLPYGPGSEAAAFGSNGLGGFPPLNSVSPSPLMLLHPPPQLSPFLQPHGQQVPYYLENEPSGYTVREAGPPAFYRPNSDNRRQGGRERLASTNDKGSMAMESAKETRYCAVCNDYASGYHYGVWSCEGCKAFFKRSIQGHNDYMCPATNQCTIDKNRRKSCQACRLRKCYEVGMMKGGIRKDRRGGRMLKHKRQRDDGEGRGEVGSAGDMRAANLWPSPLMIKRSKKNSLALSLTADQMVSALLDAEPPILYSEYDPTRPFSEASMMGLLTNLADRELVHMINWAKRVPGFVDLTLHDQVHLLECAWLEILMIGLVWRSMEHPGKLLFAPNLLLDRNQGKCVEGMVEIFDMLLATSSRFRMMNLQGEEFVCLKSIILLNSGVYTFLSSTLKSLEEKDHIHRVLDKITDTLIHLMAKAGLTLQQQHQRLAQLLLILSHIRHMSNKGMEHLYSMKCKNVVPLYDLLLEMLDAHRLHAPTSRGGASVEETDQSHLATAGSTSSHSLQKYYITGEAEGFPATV

The target is the same in assay [3]. Nature of the assay: OT_ER_ERaERa_0480: Odyssey Thera (OT) 8-hour HEK293T Protein-Complementation Assay for Estrogen Receptor-alpha/-alpha Homodimer (AID 2283351).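 Also: rise in fluorescence from reassembled reporter fragments on ERα LBD homodimer in nucleus or whole cell.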 An outline of the steps: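 Read-out: fluorescence intensity rise relative to DMSO, nuclear for agonists, nuclear plus cytoplasmic for antagonists. Construct is the ERα LBD (aa 310-547) homodimer fragment-complementation pair, stably expressed in HEK293T; exposure 8 h.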

Assay [4] addresses Estrogen receptor beta (Homo sapiens) (UniProt Q92731). The experiment in a line: OT_ER_ERbERb_0480: Odyssey Thera (OT) 8-hour HEK293T Protein-Complementation Assay for Estrogen Receptor-beta/-beta Homodimer (AID 2283357).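 Also: active means signal gain over DMSO baseline.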 An outline of the steps: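 ER-beta LBD homodimer PCA stably expressed in HEK293T; 8 h compound exposure, then formaldehyde fixation and Draq5 staining. Gain in nuclear/cytoplasmic fluorescence intensity versus DMSO vehicle, read on laser scanning cytometer.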

The target in assay [5] is Estrogen receptor (Homo sapiens) (UniProt P03372). The experiment in a line: NVS_NR_hER: NovaScreen (NVS) Nuclear Receptor Binding Assay for human Estrogen Receptor (ER) (AID 2283348). The gist of the method: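 Cell-free MCF7-derived ER preparation, specific radioligand displaced by test compound, read by scintillation counting 18 h post-dosing. Duplicate single-point 25 uM screen, then concentration-response confirmation; DMSO baseline.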

The target of assay [6] is T1, Estrogen receptor (Homo sapiens) + Estrogen receptor beta (Homo sapiens) (UniProt P03372+Q92731). Nature of the assay: OT_ER_ERaERb_0480: Odyssey Thera (OT) 8-hour HEK293T Protein-Complementation Assay for Estrogen Receptor-alpha/-beta Heterodimer (AID 2283352). The gist of the method:
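Fluorescence increase from reconstituted reporter fragments, quantified by laser scanning cytometer, reflects ER-alpha/ER-beta heterodimer formation in human HEK293T cells. Exposure 8 h; positive-direction fitting against DMSO vehicle.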

Assay [7] has as its target T1, Estrogen receptor (Homo sapiens) + Estrogen receptor beta (Homo sapiens). Nature of the assay: OT_ER_ERaERb_1440: Odyssey Thera (OT) 24-hour HEK293T Protein-Complementation Assay for Estrogen Receptor-alpha/-beta Homodimer (AID 2283356).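 Also: heteromer of ER alpha and ER beta binding domains; hits raise reporter fluorescence and both agonists and antagonists give an increase.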 The gist of the method:
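Fragment complementation between ER alpha (310-547) and ER beta (263-489) ligand-binding domains in HEK293T cells; signal read 24 h post-dosing by laser scanning cytometer. Gain of fluorescence relative to DMSO fitted.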

For assay [8], the target named is Androgen Receptor/SRC-1 Co-activator, AR (gene 367) (UniProt P10275). The experiment in a line: OT_AR_ARSRC1_0960: Odyssey Thera (OT) 16-hour HEK293T Protein-Complementation Assay for Androgen Receptor/SRC-1 Co-activator (AID 2283353).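 Also: actives raise the signal above DMSO so potency reflects increased AR and SRC-1 complex.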 The gist of the method:
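Readout: 488 nm nuclear-to-cytoplasmic fluorescence ratio from imaging of at least 400 cells per image, 16 h post-dose. Reporter is Venus YFP complementation between AR and SRC-1 fusions, stably expressed in HEK293T; activity scored upward relative to DMSO.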

For assay [9] the target is unchanged. Nature of the assay: OT_AR_ARSRC1_0480: Odyssey Thera (OT) 8-hour HEK293T Protein-Complementation Assay for Androgen Receptor/SRC-1 Co-activator (AID 2283354).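 Also: hits raise the complementation signal above DMSO so AC50 marks enhancers.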 The gist of the method: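 Reconstituted split-Venus YFP signal from AR–SRC-1 interaction, read by imaging 8 h post-dose in stable HEK293T lines. The 488 nm nucleus-to-cytoplasm ratio (≥400 cells/image) was fitted upward against DMSO.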

In assay [10] the target is rat Mineralocorticoid Receptor (MR), Nr3c2 (gene 25672) (UniProt P22199). Nature of the assay: NVS_NR_rMR: NovaScreen (NVS) Nuclear Receptor Binding Assay for rat Mineralocorticoid Receptor (MR) (AID 2283355). The gist of the method: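 Primary HTS ran in duplicate at a single 25 uM concentration, with concentration-series follow-up for actives. Receptor source: adrenalectomized rat brain supernatant, cell-free. Radioligand displacement read by scintillation at 24 h, relative to DMSO baseline.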
rat Mineralocorticoid Receptor (MR), Nr3c2 (gene 25672), sequence (P22199 whole entry, looked up): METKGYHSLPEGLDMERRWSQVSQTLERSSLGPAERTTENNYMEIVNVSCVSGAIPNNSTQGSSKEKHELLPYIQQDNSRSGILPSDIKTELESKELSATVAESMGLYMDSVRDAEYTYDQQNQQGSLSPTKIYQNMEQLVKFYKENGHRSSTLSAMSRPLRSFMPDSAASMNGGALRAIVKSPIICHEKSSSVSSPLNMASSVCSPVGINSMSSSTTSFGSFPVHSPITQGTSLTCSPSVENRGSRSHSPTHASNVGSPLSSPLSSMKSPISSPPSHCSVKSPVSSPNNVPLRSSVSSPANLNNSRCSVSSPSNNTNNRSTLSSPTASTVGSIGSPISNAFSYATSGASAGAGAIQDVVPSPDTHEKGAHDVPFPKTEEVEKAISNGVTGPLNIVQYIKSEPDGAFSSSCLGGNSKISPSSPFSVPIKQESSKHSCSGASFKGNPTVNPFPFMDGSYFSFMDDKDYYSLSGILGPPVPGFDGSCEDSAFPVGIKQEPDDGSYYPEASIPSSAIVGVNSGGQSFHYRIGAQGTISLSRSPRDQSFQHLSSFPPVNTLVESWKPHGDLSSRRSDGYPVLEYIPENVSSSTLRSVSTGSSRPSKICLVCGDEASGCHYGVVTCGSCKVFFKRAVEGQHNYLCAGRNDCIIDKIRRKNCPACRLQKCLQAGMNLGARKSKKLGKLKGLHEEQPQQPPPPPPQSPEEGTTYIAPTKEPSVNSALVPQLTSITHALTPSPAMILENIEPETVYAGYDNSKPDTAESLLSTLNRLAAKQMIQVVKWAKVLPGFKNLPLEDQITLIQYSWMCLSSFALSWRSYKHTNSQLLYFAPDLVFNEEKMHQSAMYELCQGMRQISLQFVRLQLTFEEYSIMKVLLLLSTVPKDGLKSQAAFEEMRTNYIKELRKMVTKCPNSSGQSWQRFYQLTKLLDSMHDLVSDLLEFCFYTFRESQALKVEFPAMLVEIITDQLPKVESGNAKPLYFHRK

chimpanzee Androgen Receptor (AR), AR (gene 747460), sequence (O97775 whole entry, looked up): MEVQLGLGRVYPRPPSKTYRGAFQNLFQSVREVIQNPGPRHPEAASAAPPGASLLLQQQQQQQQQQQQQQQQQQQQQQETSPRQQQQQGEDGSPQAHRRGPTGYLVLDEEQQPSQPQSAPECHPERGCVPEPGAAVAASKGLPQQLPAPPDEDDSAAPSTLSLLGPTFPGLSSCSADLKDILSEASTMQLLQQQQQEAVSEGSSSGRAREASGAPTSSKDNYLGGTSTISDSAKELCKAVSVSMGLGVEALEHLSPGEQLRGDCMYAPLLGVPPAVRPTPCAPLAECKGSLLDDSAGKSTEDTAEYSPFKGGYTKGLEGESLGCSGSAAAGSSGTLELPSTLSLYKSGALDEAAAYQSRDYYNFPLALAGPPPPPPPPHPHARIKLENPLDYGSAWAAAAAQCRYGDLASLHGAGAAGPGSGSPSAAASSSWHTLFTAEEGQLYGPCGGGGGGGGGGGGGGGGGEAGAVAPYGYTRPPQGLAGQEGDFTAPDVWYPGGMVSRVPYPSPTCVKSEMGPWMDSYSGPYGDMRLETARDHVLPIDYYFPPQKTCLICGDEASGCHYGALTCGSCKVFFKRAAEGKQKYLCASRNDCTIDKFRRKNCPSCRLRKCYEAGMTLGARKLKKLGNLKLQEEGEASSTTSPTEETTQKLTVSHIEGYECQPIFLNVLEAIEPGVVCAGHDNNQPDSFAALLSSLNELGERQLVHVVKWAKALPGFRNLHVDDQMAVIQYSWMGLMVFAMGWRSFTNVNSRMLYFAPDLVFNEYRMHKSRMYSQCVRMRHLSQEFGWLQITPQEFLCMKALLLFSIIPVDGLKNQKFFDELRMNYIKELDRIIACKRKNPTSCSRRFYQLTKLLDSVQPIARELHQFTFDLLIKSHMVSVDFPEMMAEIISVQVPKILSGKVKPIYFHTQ
Estrogen receptor beta (Homo sapiens), sequence (Q92731 whole entry, looked up, the tested form may be a part): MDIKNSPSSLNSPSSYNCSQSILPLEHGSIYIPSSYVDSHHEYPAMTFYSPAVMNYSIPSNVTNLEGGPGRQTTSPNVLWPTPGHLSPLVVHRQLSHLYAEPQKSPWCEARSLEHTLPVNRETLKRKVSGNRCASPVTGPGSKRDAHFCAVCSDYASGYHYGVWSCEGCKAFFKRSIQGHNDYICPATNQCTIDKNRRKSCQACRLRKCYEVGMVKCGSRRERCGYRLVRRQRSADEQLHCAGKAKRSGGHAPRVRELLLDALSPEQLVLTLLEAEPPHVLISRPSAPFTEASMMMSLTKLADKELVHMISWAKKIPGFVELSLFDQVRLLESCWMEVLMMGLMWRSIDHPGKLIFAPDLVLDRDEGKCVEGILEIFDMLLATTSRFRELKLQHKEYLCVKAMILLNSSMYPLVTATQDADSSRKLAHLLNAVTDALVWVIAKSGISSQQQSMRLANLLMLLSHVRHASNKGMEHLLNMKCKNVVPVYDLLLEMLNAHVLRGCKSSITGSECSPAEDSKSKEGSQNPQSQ
T1 sequence (P03372 whole entry, looked up, the tested form may be a part): as the sequence (P03372 whole entry, looked up, the tested form may be a part) above
T1 sequence (Q92731 whole entry, looked up, the tested form may be a part): as the sequence (Q92731 whole entry, looked up, the tested form may be a part) above
Androgen Receptor/SRC-1 Co-activator, AR (gene 367), sequence (P10275 whole entry, looked up, the tested form may be a part): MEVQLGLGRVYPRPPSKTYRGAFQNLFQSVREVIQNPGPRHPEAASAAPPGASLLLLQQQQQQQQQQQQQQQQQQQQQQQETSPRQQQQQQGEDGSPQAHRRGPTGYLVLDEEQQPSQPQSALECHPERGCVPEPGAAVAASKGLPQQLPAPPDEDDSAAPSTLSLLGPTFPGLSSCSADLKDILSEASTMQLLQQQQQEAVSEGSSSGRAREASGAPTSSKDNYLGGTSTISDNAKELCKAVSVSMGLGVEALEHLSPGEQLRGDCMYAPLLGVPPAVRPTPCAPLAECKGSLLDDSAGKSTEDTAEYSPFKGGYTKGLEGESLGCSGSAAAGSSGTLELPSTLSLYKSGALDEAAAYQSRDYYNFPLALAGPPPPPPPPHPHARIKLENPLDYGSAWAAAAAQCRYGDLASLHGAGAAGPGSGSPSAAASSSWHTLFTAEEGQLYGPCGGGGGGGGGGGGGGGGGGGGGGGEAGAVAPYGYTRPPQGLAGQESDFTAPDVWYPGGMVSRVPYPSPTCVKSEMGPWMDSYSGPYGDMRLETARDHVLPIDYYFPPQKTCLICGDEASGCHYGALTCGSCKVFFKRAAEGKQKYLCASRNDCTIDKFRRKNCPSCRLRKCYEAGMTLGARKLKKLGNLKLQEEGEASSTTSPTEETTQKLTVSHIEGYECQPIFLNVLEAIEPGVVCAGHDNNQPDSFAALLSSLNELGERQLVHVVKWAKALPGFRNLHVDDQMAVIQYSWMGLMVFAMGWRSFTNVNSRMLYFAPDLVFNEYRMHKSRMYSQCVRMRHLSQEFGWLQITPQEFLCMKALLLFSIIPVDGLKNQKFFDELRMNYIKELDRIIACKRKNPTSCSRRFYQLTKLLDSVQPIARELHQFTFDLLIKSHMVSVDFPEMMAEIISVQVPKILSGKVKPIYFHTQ

As to `O=c1cc(-c2ccc(O)cc2)oc2cc(O)cc(O)c12`, the AC50 in assay [1] is 12.9 µM (active).
For `[O-]/[N+](=N\O)c1ccccc1`, the compound was classed as inactive in assay [1], in [2], in assay [3] and in [4].
Consider `N#CCCCC(C#N)CCC#N` (stereo not drawn), for which the compound was called inactive in assay [1].
Consider `C=CC(=O)OCC(CO)(COC(=O)C=C)COC(=O)C=C`, for which the compound was classed as inactive in [5].
The same measure, in the same setting: to `CC/C=C\CCOC(C)OCC` (stereo not drawn) belongs “inactive”.
In the case of `CCCCCCCCCCCCOCCOS(=O)(=O)O`, the AC50 in assay [5] is 22.8 µM (active). The compound was called inactive in [2].
For the compound `CCCCCC1C(=O)CCC1CC(=O)OC` (stereo not drawn), in assay [1], the AC50 is 17.7 µM (active). Also, in [2], the call was inactive.
Regarding `CC/C(=C(\c1ccccc1)c1ccc(OCCN(C)C)cc1)c1ccccc1`, in assay [1], the AC50 is 19.4 µM (active) and the outcome was inactive.
As to `O=C(Nc1cccc(Cl)c1)OCC#CCCl`, the call in [5] was inactive.
As for `CCCCC/C=C\C=C\C(=O)OCC`, the AC50 in [5] was 42.7 µM (active). In addition, the outcome in [2], in [3], in [6], in assay [7] and in [4] was inactive.
With `OC[C@@H](O)[C@H](O)[C@@H](O)[C@@H](O)CO`, the outcome in [1] and in [2] was inactive.
As for `CC(C)(C)c1cccc(O)c1`, the compound was classed as inactive in [1], in assay [5], in assay [2], in assay [8] and in assay [9]. In assay [3], the AC50 was 60.2 µM (active).
Take `CC1(C)CC(=O)CC(C)(C)N1`: the outcome in [1] was inactive.
With `NNC(=O)OCc1ccccc1`, in [5], the compound was called inactive.
With `C#C[C@]1(O)CC[C@H]2[C@@H]3CCc4cc(O)ccc4[C@H]3CC[C@@]21C`, the AC50 in assay [1] is 966 nM (active) and 80.5 nM (active); in [10], 3.63 µM (active).
In the case of `O=C(O)c1cc2ccccc2cc1O`, the result in assay [5] was inactive.
Regarding `O=C(c1ccc(OCCN2CCCCC2)cc1)c1c(-c2ccc(O)cc2)sc2cc(O)ccc12`, in [1], the AC50 is 25 µM (active) and the compound was classed as inactive.
With `CCCc1ccc(O)cc1`, the result in [1], in [5] and in assay [2] was inactive. Besides, the concentration at half-maximal activity (AC50) in assay [3] is 63.7 µM (active); in assay [6], 45.2 µM (active); in assay [7], 43 µM (active); in assay [4] it was 33.4 µM (active).
